# Data taken from ChEMBL document CHEMBL1961873, “Compounds: GSK PKIS; Assays: Nanosyn kinase panel” (2012).
# Assays:
# [1] = target: Serine/threonine-protein kinase MRCK alpha (Homo sapiens) (UniProt Q5VT25); settings: at 0.1 µM
# [2] = target: Serine/threonine-protein kinase MRCK alpha (Homo sapiens) (UniProt Q5VT25); settings: at 1 µM
# [3] = target: Serine/threonine-protein kinase MRCK beta (Homo sapiens) (UniProt Q9Y5S2); settings: at 0.1 µM
# [4] = target: Serine/threonine-protein kinase MRCK beta (Homo sapiens) (UniProt Q9Y5S2); settings: at 1 µM
# [5] = target: Ribosomal protein S6 kinase alpha-5 (Homo sapiens) (UniProt O75582); settings: at 0.1 µM
# [6] = target: Ribosomal protein S6 kinase alpha-5 (Homo sapiens) (UniProt O75582); settings: at 1 µM
# [7] = target: Ribosomal protein S6 kinase alpha-4 (Homo sapiens) (UniProt O75676); settings: at 0.1 µM
# [8] = target: Ribosomal protein S6 kinase alpha-4 (Homo sapiens) (UniProt O75676); settings: at 1 µM
# [9] = target: Ribosomal protein S6 kinase beta-1 (Homo sapiens) (UniProt P23443); settings: at 0.1 µM
# [10] = target: Ribosomal protein S6 kinase beta-1 (Homo sapiens) (UniProt P23443); settings: at 1 µM
# [11] = target: T1, 3-phosphoinositide-dependent protein kinase 1 (Homo sapiens) (UniProt O15530); settings: at 0.1 µM;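 note: values are mean inhibition of PDK1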
# T1 sequence (whole entry): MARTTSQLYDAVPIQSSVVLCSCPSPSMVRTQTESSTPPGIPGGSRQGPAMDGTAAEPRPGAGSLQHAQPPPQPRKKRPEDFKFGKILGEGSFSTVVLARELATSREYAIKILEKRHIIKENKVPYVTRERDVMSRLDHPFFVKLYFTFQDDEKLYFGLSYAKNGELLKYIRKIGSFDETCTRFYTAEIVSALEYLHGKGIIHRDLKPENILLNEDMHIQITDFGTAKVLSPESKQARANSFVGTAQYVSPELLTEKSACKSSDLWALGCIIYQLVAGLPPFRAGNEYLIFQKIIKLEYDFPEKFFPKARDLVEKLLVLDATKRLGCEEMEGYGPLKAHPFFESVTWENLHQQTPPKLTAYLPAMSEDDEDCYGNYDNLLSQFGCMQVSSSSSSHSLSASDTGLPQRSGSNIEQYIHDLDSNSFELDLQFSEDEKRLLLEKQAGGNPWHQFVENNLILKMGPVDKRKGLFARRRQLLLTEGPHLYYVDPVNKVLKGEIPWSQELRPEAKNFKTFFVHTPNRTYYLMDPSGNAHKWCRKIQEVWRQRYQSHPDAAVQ
# [12] = target: cAMP-dependent protein kinase catalytic subunit alpha (Homo sapiens) (UniProt P17612); settings: at 0.1 µM
# [13] = target: cAMP-dependent protein kinase catalytic subunit alpha (Homo sapiens) (UniProt P17612); settings: at 1 µM
# [14] = target: Protein kinase C alpha type (Homo sapiens) (UniProt P17252); settings: at 0.1 µM
# [15] = target: Protein kinase C alpha type (Homo sapiens) (UniProt P17252); settings: at 1 µM
# [16] = target: Protein kinase C beta type (Homo sapiens) (UniProt P05771); settings: at 0.1 µM
# [17] = target: Protein kinase C beta type (Homo sapiens) (UniProt P05771); settings: at 1 µM
# [18] = target: Protein kinase C eta type (Homo sapiens) (UniProt P24723); settings: at 0.1 µM
# [19] = target: Protein kinase C eta type (Homo sapiens) (UniProt P24723); settings: at 1 µM
# [20] = target: Protein kinase C gamma type (Homo sapiens) (UniProt P05129); settings: at 0.1 µM;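 note: values are mean percent inhibition of PKC gamma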
# Serine/threonine-protein kinase MRCK alpha (Homo sapiens), sequence (Q5VT25 whole entry): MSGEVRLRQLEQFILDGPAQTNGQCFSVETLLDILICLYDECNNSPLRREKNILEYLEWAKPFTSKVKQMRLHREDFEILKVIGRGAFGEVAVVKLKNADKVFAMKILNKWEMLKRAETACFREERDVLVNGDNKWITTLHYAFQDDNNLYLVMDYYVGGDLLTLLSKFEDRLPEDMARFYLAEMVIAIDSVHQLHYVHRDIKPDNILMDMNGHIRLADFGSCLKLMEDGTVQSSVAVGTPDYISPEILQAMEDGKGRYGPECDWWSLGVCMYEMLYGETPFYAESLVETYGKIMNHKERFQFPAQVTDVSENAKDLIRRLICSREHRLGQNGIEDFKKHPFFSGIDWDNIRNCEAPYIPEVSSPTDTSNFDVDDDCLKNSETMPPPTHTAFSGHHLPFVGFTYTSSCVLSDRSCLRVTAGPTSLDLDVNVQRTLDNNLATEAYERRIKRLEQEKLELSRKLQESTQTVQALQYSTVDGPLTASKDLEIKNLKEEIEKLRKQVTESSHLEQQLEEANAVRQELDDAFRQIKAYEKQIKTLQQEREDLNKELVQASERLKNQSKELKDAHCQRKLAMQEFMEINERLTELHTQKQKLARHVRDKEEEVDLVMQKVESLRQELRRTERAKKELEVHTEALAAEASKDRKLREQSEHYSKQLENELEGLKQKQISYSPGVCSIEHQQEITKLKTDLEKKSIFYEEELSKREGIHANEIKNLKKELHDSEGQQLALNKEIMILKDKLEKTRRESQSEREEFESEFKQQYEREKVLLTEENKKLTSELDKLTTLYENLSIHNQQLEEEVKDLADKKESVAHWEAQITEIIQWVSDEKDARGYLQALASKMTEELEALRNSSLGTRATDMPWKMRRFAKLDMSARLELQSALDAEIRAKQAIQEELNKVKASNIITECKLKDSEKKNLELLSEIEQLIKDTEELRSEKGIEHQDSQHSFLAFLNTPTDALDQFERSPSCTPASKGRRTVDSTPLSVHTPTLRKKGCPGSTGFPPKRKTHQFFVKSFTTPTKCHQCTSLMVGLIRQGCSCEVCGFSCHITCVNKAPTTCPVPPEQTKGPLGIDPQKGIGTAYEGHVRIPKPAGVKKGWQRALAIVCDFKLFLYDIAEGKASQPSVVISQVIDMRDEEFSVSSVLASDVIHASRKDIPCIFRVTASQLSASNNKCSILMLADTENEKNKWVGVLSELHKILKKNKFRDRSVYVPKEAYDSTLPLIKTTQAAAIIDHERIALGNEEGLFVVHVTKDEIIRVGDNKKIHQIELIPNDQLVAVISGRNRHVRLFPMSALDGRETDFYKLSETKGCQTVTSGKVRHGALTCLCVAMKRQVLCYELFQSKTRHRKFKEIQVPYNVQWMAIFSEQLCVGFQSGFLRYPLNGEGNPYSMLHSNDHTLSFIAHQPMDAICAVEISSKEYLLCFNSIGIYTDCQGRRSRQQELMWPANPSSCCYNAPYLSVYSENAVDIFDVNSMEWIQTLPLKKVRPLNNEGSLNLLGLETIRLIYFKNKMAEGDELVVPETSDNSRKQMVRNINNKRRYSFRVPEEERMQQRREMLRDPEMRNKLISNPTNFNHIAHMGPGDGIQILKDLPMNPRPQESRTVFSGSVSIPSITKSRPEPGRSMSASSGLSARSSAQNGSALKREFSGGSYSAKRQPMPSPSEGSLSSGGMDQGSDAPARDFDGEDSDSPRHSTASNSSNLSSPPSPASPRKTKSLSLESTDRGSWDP
# Serine/threonine-protein kinase MRCK beta (Homo sapiens), sequence (Q9Y5S2 whole entry): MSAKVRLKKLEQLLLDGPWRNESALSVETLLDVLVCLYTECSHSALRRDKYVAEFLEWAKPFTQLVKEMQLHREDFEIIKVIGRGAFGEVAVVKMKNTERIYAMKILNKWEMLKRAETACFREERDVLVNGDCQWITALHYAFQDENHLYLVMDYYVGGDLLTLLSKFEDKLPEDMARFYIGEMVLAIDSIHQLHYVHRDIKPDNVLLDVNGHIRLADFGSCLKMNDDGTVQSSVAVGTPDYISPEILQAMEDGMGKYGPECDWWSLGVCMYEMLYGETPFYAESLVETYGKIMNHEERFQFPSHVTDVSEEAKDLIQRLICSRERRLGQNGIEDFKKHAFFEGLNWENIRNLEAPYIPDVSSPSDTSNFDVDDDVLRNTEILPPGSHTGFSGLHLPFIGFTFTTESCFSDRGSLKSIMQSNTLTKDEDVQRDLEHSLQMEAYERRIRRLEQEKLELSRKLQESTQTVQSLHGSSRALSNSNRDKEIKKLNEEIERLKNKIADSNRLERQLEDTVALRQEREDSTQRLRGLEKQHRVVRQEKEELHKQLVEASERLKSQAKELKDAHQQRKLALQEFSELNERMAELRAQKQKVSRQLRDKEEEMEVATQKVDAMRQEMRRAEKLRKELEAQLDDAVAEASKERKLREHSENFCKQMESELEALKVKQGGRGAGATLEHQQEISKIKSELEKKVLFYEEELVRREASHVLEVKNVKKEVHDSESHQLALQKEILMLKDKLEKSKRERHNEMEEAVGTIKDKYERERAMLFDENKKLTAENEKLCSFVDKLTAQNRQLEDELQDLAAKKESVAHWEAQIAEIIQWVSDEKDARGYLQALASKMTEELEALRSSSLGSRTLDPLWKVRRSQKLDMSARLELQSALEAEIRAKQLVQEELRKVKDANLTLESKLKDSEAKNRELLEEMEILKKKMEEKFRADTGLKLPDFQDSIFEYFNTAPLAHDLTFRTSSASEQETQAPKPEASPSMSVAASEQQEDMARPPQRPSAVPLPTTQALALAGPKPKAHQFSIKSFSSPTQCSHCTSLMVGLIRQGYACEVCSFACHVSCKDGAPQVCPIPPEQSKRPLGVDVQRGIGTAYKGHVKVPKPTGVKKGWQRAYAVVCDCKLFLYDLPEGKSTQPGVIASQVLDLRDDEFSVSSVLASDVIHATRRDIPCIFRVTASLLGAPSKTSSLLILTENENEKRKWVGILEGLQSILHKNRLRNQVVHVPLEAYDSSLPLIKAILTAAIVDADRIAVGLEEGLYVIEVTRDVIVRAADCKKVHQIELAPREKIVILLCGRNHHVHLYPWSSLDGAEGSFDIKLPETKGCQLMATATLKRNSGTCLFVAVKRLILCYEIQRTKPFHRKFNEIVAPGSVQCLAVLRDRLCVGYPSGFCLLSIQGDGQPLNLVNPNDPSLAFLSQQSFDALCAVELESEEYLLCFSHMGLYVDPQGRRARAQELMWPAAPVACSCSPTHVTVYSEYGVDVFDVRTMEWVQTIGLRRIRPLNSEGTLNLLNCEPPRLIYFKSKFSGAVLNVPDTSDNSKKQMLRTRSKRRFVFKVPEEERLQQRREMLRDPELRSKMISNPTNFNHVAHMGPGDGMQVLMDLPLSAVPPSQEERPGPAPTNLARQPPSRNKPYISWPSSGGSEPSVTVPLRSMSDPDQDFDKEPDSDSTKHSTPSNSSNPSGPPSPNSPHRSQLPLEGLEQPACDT
# Ribosomal protein S6 kinase alpha-4 (Homo sapiens), sequence (O75676 whole entry, looked up): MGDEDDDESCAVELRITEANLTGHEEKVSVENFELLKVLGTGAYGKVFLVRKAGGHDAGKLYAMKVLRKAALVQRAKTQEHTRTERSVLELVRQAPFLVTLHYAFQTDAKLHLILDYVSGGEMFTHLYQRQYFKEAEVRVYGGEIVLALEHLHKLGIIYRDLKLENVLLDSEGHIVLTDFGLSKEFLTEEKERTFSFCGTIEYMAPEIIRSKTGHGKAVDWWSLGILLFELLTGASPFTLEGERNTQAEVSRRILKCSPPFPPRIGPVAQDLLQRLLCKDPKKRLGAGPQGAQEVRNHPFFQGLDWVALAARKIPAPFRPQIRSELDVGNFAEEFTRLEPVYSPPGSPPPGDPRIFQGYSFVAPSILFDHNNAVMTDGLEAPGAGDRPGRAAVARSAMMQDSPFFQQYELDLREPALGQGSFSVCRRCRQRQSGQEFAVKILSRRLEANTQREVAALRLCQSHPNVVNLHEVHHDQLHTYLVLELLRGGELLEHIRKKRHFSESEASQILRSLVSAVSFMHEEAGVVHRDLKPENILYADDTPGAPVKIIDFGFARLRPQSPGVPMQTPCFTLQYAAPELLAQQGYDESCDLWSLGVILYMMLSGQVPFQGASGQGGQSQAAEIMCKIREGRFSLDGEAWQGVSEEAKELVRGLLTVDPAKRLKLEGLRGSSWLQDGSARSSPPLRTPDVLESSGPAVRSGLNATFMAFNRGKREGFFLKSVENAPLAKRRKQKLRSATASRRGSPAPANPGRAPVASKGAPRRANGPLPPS
# Ribosomal protein S6 kinase beta-1 (Homo sapiens), sequence (P23443 whole entry, looked up): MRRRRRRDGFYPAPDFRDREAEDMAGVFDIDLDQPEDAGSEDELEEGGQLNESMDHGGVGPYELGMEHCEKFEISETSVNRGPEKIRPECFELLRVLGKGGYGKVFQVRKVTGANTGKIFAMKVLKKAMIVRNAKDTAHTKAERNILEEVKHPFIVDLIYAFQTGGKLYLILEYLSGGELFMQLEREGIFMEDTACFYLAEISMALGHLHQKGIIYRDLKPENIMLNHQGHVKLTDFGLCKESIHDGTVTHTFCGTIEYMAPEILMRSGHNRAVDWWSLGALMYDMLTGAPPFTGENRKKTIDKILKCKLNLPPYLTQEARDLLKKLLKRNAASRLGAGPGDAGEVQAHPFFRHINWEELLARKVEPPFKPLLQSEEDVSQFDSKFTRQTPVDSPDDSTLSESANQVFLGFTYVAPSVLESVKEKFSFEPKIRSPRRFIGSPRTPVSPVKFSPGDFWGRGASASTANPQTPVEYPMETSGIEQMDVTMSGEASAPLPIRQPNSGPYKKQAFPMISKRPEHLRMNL
SMILES,inhibition [1],inhibition [2],inhibition [3],inhibition [4],inhibition [5],inhibition [6],inhibition [7],inhibition [8],inhibition [9],inhibition [10],inhibition [11],inhibition [12],inhibition [13],inhibition [14],inhibition [15],inhibition [16],inhibition [17],inhibition [18],inhibition [19],inhibition [20]
CS(=O)(=O)Nc1ccc(-c2ccc3c(NC(=O)C4CC4)n[nH]c3c2)cc1,-0.45%,-1.86%,-0.12%,1.45%,3.35%,5.67%,-1%,3.37%,2.17%,2.83%,2.46%,1.42%,1.85%,1.17%,1.78%,-0.7%,0.21%,4.05%,1.11%,2.49%
Fc1cccc(COc2ccc(Nc3ncncc3C#Cc3ccccc3)cc2Cl)c1,-0.09%,2.32%,-0.25%,0.29%,3.88%,4.33%,2.46%,4.37%,1.71%,2.17%,3.09%,2.03%,2.57%,1.03%,1.01%,1.01%,4.8%,0.23%,4.62%,3.66%
N#Cc1ccc2c(-c3ccnc(NC4CC4)n3)c(-c3ccc(F)cc3)nn2c1,0.79%,0.87%,0.13%,0.52%,0.77%,-0.33%,0.92%,-0.56%,0.06%,-0.85%,0.01%,1.59%,0.4%,0.15%,1.24%,-1.19%,-0.72%,2.95%,0.36%,1.4%
c1ccc(-c2n[nH]cc2-c2ccnc(-c3ccc(OCCn4ccnc4)cc3)c2)nc1,-0.22%,-0.54%,1.02%,2.11%,-4.46%,-0.29%,0.76%,3.98%,0.32%,0.33%,0.22%,0.39%,4.32%,0.35%,0.47%,0.31%,0.68%,-2.29%,-0.53%,0.17%
CS(=O)(=O)CCNCc1ccc(-c2ccc3ncnc(Nc4ccc(OCc5ccccc5)cc4)c3c2)o1,-0.82%,-2.61%,0.05%,1.22%,1.86%,0.66%,3.06%,2.56%,1.52%,2.62%,1.7%,2.17%,2.45%,0.5%,1.49%,1.41%,0.21%,3.12%,3.6%,2.13%
O=C(O[C@H]1CN[C@H](C#Cc2cc3ncnc(Nc4ccc5c(cnn5Cc5ccccc5)c4)c3s2)C1)N1CCOCC1,0.53%,-6.83%,-0.65%,-2.08%,-1.78%,-2.26%,0.14%,-0.97%,-0.07%,-1.65%,-1.36%,0.31%,1.15%,0.54%,-0.04%,-0.18%,-6.28%,-1.67%,-2.51%,1.56%
Cc1ccc(-c2cc3c(NC(=O)C4CC4)ncnc3o2)cc1,-0.24%,0.37%,1.15%,1.58%,3.67%,3.15%,2.15%,4.27%,2.29%,1.52%,1.92%,1.76%,1.5%,0.9%,0.92%,2.14%,2.41%,2.1%,1.62%,2.91%
O=C(O[C@H]1CN[C@H](C#Cc2cc3ncnc(Nc4ccc(OCc5cccc(F)c5)c(Cl)c4)c3s2)C1)N1CCOCC1,-0.44%,0.92%,0.34%,0.26%,-0.86%,0.41%,2.64%,4.39%,1.72%,2.85%,0.08%,2.39%,3.33%,0.97%,-4.52%,1.43%,2.48%,2.88%,5.07%,4.27%
CC1=C(C(=O)Nc2ccc3[nH]nc(C)c3c2)C(c2ccc(C(F)(F)F)cc2)CC(=O)N1 (stereo not given),1.9%,17.1%,5.5%,37.4%,6.02%,28.8%,1.31%,11.5%,1.6%,9.4%,1.14%,3.3%,26.6%,0.72%,7.98%,-0.41%,-0.53%,3.4%,9.11%,4.48%
COC(=O)Nc1nc2cc(Oc3ccc(NC(=O)Nc4ccccc4)cc3)ccc2[nH]1,1.11%,3.26%,-0.1%,0.05%,2.4%,2.36%,2.62%,3.88%,2.09%,3.12%,1.31%,2.49%,2.15%,-0.02%,0.51%,1.53%,2.12%,2.8%,6.1%,0.41%
CC(C)c1ccc(-c2cc(-c3c[nH]nc3-c3ccccn3)ccn2)cc1,-0.14%,-0.28%,-0.59%,2.06%,1.59%,1.63%,1.53%,2.87%,0.17%,-0.41%,1.17%,1.32%,2.36%,0.02%,1.23%,2.16%,3.68%,1.36%,0.07%,-1.26%
CN(c1ccc(NC(=O)NCCN2CCOCC2)cc1)c1ccnc(Nc2ccc(CS(C)(=O)=O)cc2)n1,-0.04%,2.59%,0.01%,0.6%,3.04%,3.65%,2.62%,3.19%,1.53%,1.23%,0.31%,1.27%,4.06%,-0.51%,-0.33%,0.46%,1.54%,4.71%,5.63%,2.51%
O=C1Nc2ccccc2/C1=C1\CCc2cc(O)ccc21,0.14%,0.38%,1.68%,1.65%,1.96%,10.1%,16.3%,56.7%,2.81%,11.6%,15.1%,2.16%,4.57%,1.24%,2.87%,0.69%,1.16%,2.22%,3.7%,2.96%
